Screens (PubChem BioAssay)
Rows were chosen to be rich in hits. Some 7.7% of all compounds tested hit in one or more screens of this group.
HCMV antiviral – qHTS Assay for inhibitors of the human cytomegalovirus (HCMV) | HFF cells, HCMV-luciferase reporter, 72 h; active compounds read low | activity change, negative = inhibition, % at 57.5 µM | hit rate 4.5% among 410,000; in the data active = activity change below about -60%; inconclusive = no clear call, values can overlap the other calls; inactive = above about -39%
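Steps: HFFs plated, 16 h 37C; compounds added; HCMV-luciferase added to MOI 1 PFU/cell; 72 h 37C; OneGlo reagent, 5 min room temperature; luminescence read, normalized to controls.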
FMDV inh – High Throughput Screening for Foot and Mouth Disease Virus Antivirals; FMDV antiviral cell-based qHTS; Potency, µM (titrated, usually from 57.9 µM), without a hit: top-dose activity change, negative = inhibition, most hits filed as inhibitors; hit rate 1.2% among 410,000; AID 1159524, 2015; calls by dose curve; tested in HEK293T cells; note: read-out not given here; potency is the fitted concentration of half-maximal effect; nearly all actives have a fitted effect of over 45% in size
TbPYK inhibitor – qHTS of Trypanosoma Brucei Inhibitors | TbPYK enzyme, Kinase-Glo Plus ATP luminescence, 45 min | Potency, µM (highest dose often 76.8 µM), inactives show at the highest dose activity, negative = inhibition, actives largely listed as inhibitors | hit rate 0.12% among 410,000 | AID 624173, 2012; note: potency is the fitted concentration of half-maximal effect; nearly all actives have a fitted effect of over 50% in size
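ADP (130 uM final) triggers the TbPYK reaction after compound addition; incubation is 45 min at room temperature. Kinase-Glo Plus is then added and luminescence imaged. Normalized data are fitted to concentration-effect curves.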
RE007 growth inh – qHTS Assay for Inhibitors of the HIV-1 protein Vpr. hit rate 0.21% among 360,000. Potency, µM (titrated, usually from 92.2 µM), for inactives: top-dose activity change, negative = less growth, actives largely listed as inhibitors. S. pombe RE007 Vpr strain, BacTiter-Glo ATP luminescence, 24 h; active = well fitted falling curve with a large enough effect; inconclusive = small, poorly fitted or top-dose-only effect; inactive = no such curve, though single readings can be large or run the other way; note: potency is the fitted concentration of half-maximal effect; nearly all actives have a fitted effect of over 50% in size
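Fission yeast strain RE007, carrying one chromosomally integrated HIV-1 vpr copy, was seeded at OD 0.01 in PMG+AL medium with 23 nL pinned compound. After 24 h at 30 °C and 99% humidity, viability was read by BacTiter-Glo luminescence.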
FBPA Giardia inh – qHTS Assay for Inhibitors of Fructose-1,6-bisphosphate Aldolase from Giardia Lamblia; hit rate 0.71% among 290,000; purified Giardia FBPA; A8B2U2; Potency, µM (top dose mostly 59.6 µM), inactives show top-dose activity, negative = inhibition, usual class: inhibitors; note: potency is the fitted concentration of half-maximal effect; nearly all actives have a fitted effect of over 55% in size
Target sequence (A8B2U2 whole entry, looked up): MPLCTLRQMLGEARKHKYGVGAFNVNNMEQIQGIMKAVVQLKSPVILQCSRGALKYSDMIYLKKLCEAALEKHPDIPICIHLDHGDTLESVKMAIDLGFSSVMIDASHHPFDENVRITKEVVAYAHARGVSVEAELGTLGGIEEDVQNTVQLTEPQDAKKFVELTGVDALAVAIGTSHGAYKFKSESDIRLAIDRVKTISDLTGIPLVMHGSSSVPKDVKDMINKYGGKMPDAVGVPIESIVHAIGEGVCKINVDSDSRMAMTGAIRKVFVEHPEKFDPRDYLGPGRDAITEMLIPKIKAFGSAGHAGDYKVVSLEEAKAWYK
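Giardia FBPA (40 nM reagent) was preincubated 10 min at RT with compound (up to 57.5 uM final), then substrate plus GAPDH/TPI/NAD/arsenate coupling system with diaphorase/resazurin was added; resorufin fluorescence (525/598 nm) was read after 20 min.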
Sm TGR block – qHTS Assay for the Inhibitors of Schistosoma Mansoni Peroxiredoxins | Schistosoma mansoni thioredoxin glutathione reductase (TGR), Q962Y6 | purified TGR, DTNB reduction, TNB absorbance 405 nm | Potency, µM (titrated, usually from 114 µM), inactives show top-dose activity change, negative = inhibition, actives largely listed as inhibitors | hit rate 3% among 360,000; note: potency is the fitted concentration of half-maximal effect; nearly all actives have a fitted effect of over 60% in size
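Kinetic colorimetric format: TGR-catalysed, NADPH-driven DTNB reduction monitored via TNB absorbance. Enzyme dispensed at 20 nM; compound exposure 15 min at room temperature before reaction start.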
An asterisk follows results filed as active; u = inconclusive; x = not tested or not shown; [ ] = another dose, or the depositor's remark. Unless noted, calls come from the whole dose curve; as a rule, active = well fitted curve in the direction sought with a large enough effect; inconclusive = small, poorly fitted or top-dose-only effect, or another doubt; inactive = no such curve, though single readings can be large; an effect the other way counts as inactive or inconclusive. % is set by controls: 0 for no effect and ±100 for the full control effect.

SMILES	HCMV antiviral	FMDV inh	TbPYK inhibitor	RE007 growth inh	FBPA Giardia inh	Sm TGR block
CCOc1ccc(OCC(=O)N(CCC2=CCCCC2)c2c(N)n(Cc3ccccc3)c(=O)[nH]c2=O)cc1	-84*	x	x	x	x	-5%
Cc1cccc(CNc2ncnc3ccc(-c4ccccc4CN(C)C)cc23)c1	x	-19%	x	x	-7%	x
Cc1cccc(-c2n[nH]c(=S)n2/N=C/C=C/c2ccco2)c1	46	1%	u	12%	-2%	11µM*
Cc1cc(C)c2c(CC(=O)NN(C)C)coc2c1	-39	-2%	2%	1%	0%	1%
Cc1ccccc1C(=O)Nc1cc2c(cc1N1CCOCC1)n(C)c(=O)n2C	38	0%	-5%	x	x	1%
N[C@H](CCC(=O)N[C@H](CSN=O)C(=O)NCC(=O)O)C(=O)O	x	-8%	x	x	u	x
CO[C@H]1[C@H](NC(=O)c2ccncc2)c2ccccc2C12CCN(C(=O)c1ccoc1)CC2	x	-9%	x	x	x	x
O=c1[nH]nc(-c2ccc([N+](=O)[O-])o2)c(=O)[nH]1	-93*	0%	-9%	-11%	x	x
COCCCNC(=O)CSc1nc2cc3c(cc2c(=O)n1CCCCCC(=O)NCc1ccc(OC)cc1)OCO3	24	24%	2%	x	x	1%
CCN1CCN(Cc2ccc(NC(=O)c3ccc(C)c(NC(=O)C(=O)c4c[nH]c5ccccc45)c3)cc2C(F)(F)F)CC1	-101*	u	8%	-1%	-6%	-22%
CC1=C(C(=O)Nc2cccc(F)c2)C2(CCCCCC2)OC1=O	u	-6%	-9%[15.4 µM]	x	x	-2%
CC(C)(O)C#Cc1ccc(CN2CCCC(CO)(Cc3cccc(Cl)c3)C2)cc1 (stereo not given)	-82*	-22%	-1%	-12%	1%	-11%[57.1 µM]
CN(C)S(=O)(=O)c1cccc(C(=O)Nc2ccc(Cl)cn2)c1	-16	x	0%	13%	-3%	14%[11.4 µM]
Nc1c2ccccc2nc2ccccc12	-99*	u	-2%	u	4%	4%
CCNc1ncc2nc(-c3ccc(OC)cc3)c(=O)n(Cc3cccs3)c2n1	x	-6%	x	x	3%	x
O=C(N/N=C/c1ccc(F)cc1)c1cc(-c2ccco2)nc2ccccc12	95	4%	2%	0%	-12%	11µM*
CCCCN=Cc1c(C)[nH]n(-c2ccccc2)c1=S	u	28%	7.9µM*	1%	u	0%
NC1=NC[C@H](Cc2ccc(O)cc2)N1CCCCC1CCCCC1	-90*	u	0%	-6%	0%	-3%
COc1ccc(/C=C/c2c([N+](=O)[O-])c(=O)n(C)c(=O)n2C)cc1O	-103*	u	3%	1%	0%	0%
Clc1ccc2c(N3CCNCC3)ccnc2c1	-109*	1%	-6%	-16%	-6%	-14%
O=C(NCCC1=CCCCC1)c1ccc(Cl)c(S(=O)(=O)N2CCCCC2)c1	-81*	u	5%	2%	0%	-20%
Cc1ccc(-n2c(=O)c3c(c4cc(C)ccc4n3C)n(CC(=O)N3CCCC3)c2=O)cc1	11	-13%	-1%	x	x	1%
COc1ccc(S(=O)(=O)N(CC(=O)Nc2ccc(F)c(Cl)c2)c2ccc(C)cc2)cc1OC	-38	-18%	-1%	x	x	-1%
COc1cccc(CN2CC3(CN(S(C)(=O)=O)C3)c3c(n(C)c4cc(OC)ccc34)[C@H]2CO)c1	-33	x	x	x	x	x
